The sample as a whole holds a higher share of hits than the screen did.
APEX1 inh – inhibitors of human APE1 endonuclease; P27695; recombinant APE1, TAMRA/BHQ-2 abasic DNA cleavage fluorescence; Potency, µM (series often up to 65.8 µM), for the others: at the highest dose activity change, negative = inhibition, most hits filed as inhibitors; 350,000 compounds, 0.35% hits;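 also: plate controls were vehicle for no effect and reference inhibitor for full effect; nearly all actives have a fitted effect of over 55% in size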
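Quantitative HTS: incision of a TAMRA/BHQ-2 double-stranded substrate bearing a tetrahydrofuran abasic site by 0.75 nM APE1 raises fluorescence. Substrate 50 nM final, added after 15 min compound preincubation at room temperature; progress as third-minus-first kinetic read difference.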
KDM4E inh – blocks human JMJD2E demethylase activity; B2RXH2; JMJD2E catalytic domain, FDH-coupled NADH fluorescence (FDH is formaldehyde dehydrogenase); Potency, µM (top dose mostly 57.1 µM), for the others: at the highest dose activity change, negative = inhibition, hits mostly inhibitors; 230,000 compounds, 1.6% hits; AID 2147; active = well fitted inhibition curve with a large enough effect, not every such curve was filed as active; inconclusive = small, poorly fitted or top-dose-only effect, or another doubt; inactive = no such curve, though single readings can be large or run the other way;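 also: 0% = wells with enzyme and -100% = buffer wells without enzyme; nearly all actives have a fitted effect of over 50% in size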
RECQ1 helicase – inhibitors of human RECQ1 DNA helicase; RECQ1 DNA unwinding, red fluorescence kinetic read; 240,000 compounds, 0.54% hits; Potency, µM (titrated, usually from 57.3 µM), inactives show top-dose activity, negative = inhibition, actives largely listed as inhibitors; P46063;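 also: plate controls were vehicle for no effect and no enzyme for full effect; nearly all actives have a fitted effect of over 30% in size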
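RECQ1T1 50 nM; forked duplex (20 bp + 30-nt ss tails) 200 nM, ATP 2 mM final; pH 8.0, 2 mM MgCl2, 2.5 ug/ml poly(dI-dC); 15 min compound preincubation; discontinuous kinetic read over 2 h at RT.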
L3MBTL1 block – L3MBTL1 (human) inhibition | AlphaScreen L3MBTL1–H3K9me1 peptide binding | Potency, µM (doses to about 57.1 µM), for the others: at the top dose activity, negative = inhibition, hits mostly inhibitors | 230,000 compounds, 0.66% hits | AID 485360; also: nearly all actives have a fitted effect of over 60% in size
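First, the protein-peptide complex forms for 30 min at room temperature (L3MBTL1 50 nM, biotinylated H3K9me1 peptide 75 nM). Next, compounds are pin-transferred and incubated 30 min. Finally, AlphaScreen beads are added and read after 30 min.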
BLM inh – inhibitors of human Bloom syndrome helicase BLM; P54132; recombinant BLM DNA unwinding, fluorescence dequenching; Potency, µM (top dose mostly 56.1 µM), for inactives: at the highest dose activity change, negative = inhibition, actives largely listed as inhibitors; 350,000 compounds, 0.2% hits; AID 2528;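 also: plate controls were vehicle for no effect and no enzyme for full effect; nearly all actives have a fitted effect of over 35% in size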
* hit, by the source's call; i = inactive; ? = inconclusive; . = no result given; ! = not confirmed by another sample. Unless noted, calls follow the shape of the dose curve; as a rule, active = well fitted curve in the direction sought with a large enough effect; inconclusive = small, poorly fitted or top-dose-only effect, or another doubt; inactive = no such curve, though single readings can be large; an effect the other way counts as inactive or inconclusive. Unless noted, % is scaled to controls: 0 for no effect and ±100 for the full control effect; potency is read from the fitted curve at half-maximal effect.

SMILES	APEX1 inh	KDM4E inh	RECQ1 helicase	L3MBTL1 block	BLM inh
COc1ccccc1N1CSC2=C(C#N)C(c3ccc(SC)cc3)CC(=O)N2C1 (centres undefined)	-3%	22µM*	?	22µM*	-30%
Oc1ccc(N=Cc2ccc(O)c(O)c2)cc1	7%	0.63µM*	i	8.9µM*	28µM*
Oc1cccc(/C=N/NC(=S)NCCN2CCOCC2)c1O	?	25µM*	13µM*	10µM*	-1%
COc1ccc(O)c(C(=O)c2cc(SCC(=O)O)c3nc4sc5c(c4c(=O)n3c2)CCCC5)c1	?	?	i	.	22µM*
CCOC(=O)C1=C(C)N=C2c3ccccc3C(=O)C2C1c1ccccc1 (centres undefined)	-7%	-2%	-2%	-11%	-6%
COc1ccc2[nH]c(=O)c(CN(Cc3ccco3)C(c3nnnn3Cc3ccccc3)C(C)C)cc2c1 (centres undefined)	-3%	?	-9%	.	-14%
CCN(CC)S(=O)(=O)c1ccc(N2CCOCC2)c(NC(=O)c2cccc3ccccc23)c1	-6%	?	-10%	-2%	-6%
COc1ccc(C(=O)C2CCCN(Cc3sc(N4CCCC4)nc3Cl)C2)c(OC)c1 (centres undefined)	-1%	?	-8%	-24%	-5%
N#CC(c1ccccc1O)N1N=C(c2ccccc2)CC1c1ccccc1 (centres undefined)	-2%	32µM*	-4%	36%	-16%
COc1ccc(NCc2ccc([N+](=O)[O-])s2)c(OC)c1	?	10µM*	-6%	?	-3%
O=C(Nc1nc(-c2ccccn2)cs1)c1ccc([N+](=O)[O-])o1	-12%	?	-11%	13µM*	-18%
Cc1cccc(N2CCN(C(=O)CSc3ccsc3[N+](=O)[O-])CC2C)c1 (centres undefined)	-1%	5%	-8%	32µM*	-17%
COc1ccc(N2CC(NC(=O)Nc3ccccc3)CC2=O)cc1 (centres undefined)	-2%	3%	-2%	.	-14%
CC1CCCN(CC(=O)N2c3ccccc3Sc3ccccc32)C1 (centres undefined)	4%	-12%	-1%	9%	-8%
Cc1c(NC(=O)c2ccc(Br)s2)c(=O)n(-c2ccccc2)n1C	0%	6%	i	1%	-1%
CC(C)Cn1c(N)c(C(=O)COC(=O)c2cc(-c3ccco3)nc3ccccc23)c(=O)n(C)c1=O	11µM*	?	20µM*	8.9µM*	?
CCN(CC)C(=O)CCS(=O)(=O)c1cccc2nonc12	?	-1%	?	4%	-3%
C/C(Nc1ccc(Cl)cc1)=C(/C#N)C(N)=O	1%	5%	-2%	.	0%
CC(C)(C)c1ccc(C(=O)Nc2ccc(NC(=O)c3ccc(Cl)c(Cl)c3)cc2)cc1	.	.	.	.	-1%
COc1ccc(NC(=O)CCn2c(=O)c3cccn3c3ccccc32)c(OC)c1	37%	.	.	.	-7%
Nc1cn(C2OC(CO)C(O)C2O)c(=O)[nH]c1=O (centres undefined)	19µM*	.	.	-5%	-1%
CCN(CC)S(=O)(=O)c1cc(NC(=O)CSc2n[nH]c(N)n2)ccc1C	-10%	.	.	-2%	.
O=C1CC(c2ccco2)CC(O)=C1C=NCC1NCCc2ccccc21 (centres undefined)	8%	20µM*	-27%	2%	-11%
Cc1nc(C)c(C(=O)Nc2nc3c(C)cccc3s2)o1	?	6%	-28%	20µM*	-20%
COc1cc2c(cc1OC)-c1cc3nc4ccccc4nc3n1C(C)(C)C2	?	4.5µM*	i	.	-10%
SMILES	APEX1 inh	KDM4E inh	RECQ1 helicase	L3MBTL1 block	BLM inh
CCN1C(=O)/C(=C/C=C2\N(CC)c3cc(S(=O)(=O)N(C)C)ccc3N2c2ccccc2)SC1=S	-7%	-3%	0.79µM*	?	50%
Cc1ccc(CNC(=O)CSc2ccc(-c3ccco3)nn2)cc1	1%	?	-2%	-3%	7%
Cc1ccc(-c2cn(C[C@H]3CC[C@@H]([C@@H]4CC[C@H](Cn5cc(-c6ccc(C)cc6)nn5)O4)O3)nn2)cc1	-2%	.	.	48%	-4%
CCCCn1c(N)c(N(CC)C(=O)c2ccncc2)c(=O)[nH]c1=O	26%	.	.	2%	.
O=c1nc(N/N=C/c2ccccn2)cn[nH]1	6%	10µM*	-2%	5µM*	1%
O=C(O)c1ccccc1N/N=C/c1c(Sc2nnnn2-c2ccccc2)nc2ccccn2c1=O	35µM*	-4%	?	-4%	-22%
CC1=C/C(=C(\c2cc(C)c(O)c(Br)c2)c2ccccc2S(=O)(=O)O)C=C(Br)C1=O	-41%	.	.	22µM*	?
Cc1ccc(Cl)cc1N1CCN(C(=O)CN2C(=O)COc3ccc(S(=O)(=O)N4CCCCCC4)cc32)CC1	.	.	.	.	-2%
CCNc1nc(NCC)n2c(SCC(=O)Nc3ccc(C)c(C)c3)nnc2n1	?	.	.	28µM*	.
O=C1CCCC(O)=C1N=Nc1c(Cl)cc(Cl)cc1Cl	?	-10%	25µM*	-14%	3%
CCn1c(SCC(=O)NCc2ccco2)nnc1-c1ccncc1	-9%	7%	-7%	-10%	-3%
O=[N+]([O-])c1ccc(Cl)c2cccnc12	-7%	3%	i	6%	0%
O=C(O)CC(NCc1ccco1)C(=O)OCCc1ccccc1 (centres undefined)	2%	3%	-5%	2%	-1%
O=[N+]([O-])c1cc(/C=N/N/C(=N/c2ccccn2)c2ccccn2)ccc1O	-1%	18µM*	3%	?	0%
O=C(COc1cccnc1[N+](=O)[O-])NCCc1ccc(F)cc1	7%	?	i	5%	-2%
COc1cc(CNC(=O)c2cnc(C)cn2)cc(OC)c1	6%	.	.	0%	-8%
O=C(NN=Cc1ccc(F)cc1)c1cccc(S(=O)(=O)N2CCCC2)c1	21%	.	.	33%	.
O=C(O)c1cccc(-c2ccc(/C=N/NC(=O)C3COc4ccccc4O3)o2)c1 (centres undefined)	-7%	?	-2%	?	3%
O=C(CN1C(=O)/C(=C2\SC(=S)N(CCS(=O)(=O)O)C2=O)c2ccccc21)Nc1cccc(Br)c1	6.7µM*	.	.	.	-15%
COc1c(O)c(O)cc2c1oc1c3cc(C)ccc3oc(=O)c21	?	20µM*	8.9µM*	.	?
CC(C)CN(C(=O)COC(=O)c1nc(Cl)ccc1Cl)C1CCS(=O)(=O)C1 (centres undefined)	-1%	-1%	i	-1%	-1%
CCOC(=O)CCCCC(=O)c1[nH]c(=O)[nH]c1CSc1nc2ccccc2[nH]1	?	?	i	13µM*	-9%
CCC1=NN(C(=O)c2cccc(Br)c2)C(O)(c2ccc(Br)cc2)C1 (centres undefined)	2%	-8%	-8%	28µM*	-20%
O=C(O)c1ccc2nc(-c3ccco3)c(-c3ccco3)nc2c1	?	2%	-14%	2.2µM*	-1%

Source: PubChem (National Center for Advancing Translational Sciences (NCATS))
